Only some compounds are listed: those with a hit (about 1.4% of all), similar ones and a draw of the others.
ZTA DNA inh: counter-screen for EBNA-1 inhibitors: inhibitors of Epstein-Barr virus ZTA. ZTA-DNA binding, fluorescence polarization. inhibition, % at 11 µM. 0.15% of 320,000 active; in the data active means inhibition above about 33%
Target sequence (P03206 whole entry, looked up): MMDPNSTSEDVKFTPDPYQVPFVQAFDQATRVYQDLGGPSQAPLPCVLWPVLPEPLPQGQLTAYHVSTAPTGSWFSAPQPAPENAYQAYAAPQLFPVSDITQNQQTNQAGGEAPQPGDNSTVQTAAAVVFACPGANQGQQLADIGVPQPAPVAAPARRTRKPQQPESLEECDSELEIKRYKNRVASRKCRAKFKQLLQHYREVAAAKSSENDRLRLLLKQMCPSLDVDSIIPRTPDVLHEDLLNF
LYPLA2 inh: LYPLA2 inhibitors, primary screen, counter-screen for PME1 inhibitor project, biochemical, fluorescence polarization, FP-Rh probe ABPP; recombinant LYPLA2; 0.38% of 320,000 active; inhibition, % at 5.9 µM; Acyl-protein thioesterase 2 (Homo sapiens), O95372;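 active means inhibition above the screen-wide mean plus 3 SD, limit set per campaign, cut at about 26% in these data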
Target sequence (O95372 whole entry, looked up): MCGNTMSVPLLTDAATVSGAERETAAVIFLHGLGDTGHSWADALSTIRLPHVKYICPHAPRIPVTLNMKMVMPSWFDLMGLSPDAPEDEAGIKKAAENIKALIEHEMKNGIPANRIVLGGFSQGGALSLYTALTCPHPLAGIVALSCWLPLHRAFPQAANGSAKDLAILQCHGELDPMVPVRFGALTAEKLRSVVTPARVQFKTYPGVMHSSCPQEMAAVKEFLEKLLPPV
LYPLA1 inh: LYPLA1 inhibitors, primary screen, counter-screen for PME1 inhibitor project, biochemical, fluorescence polarization, FP-Rh probe ABPP; 0.16% of 320,000 active; AID 2174, 2009; Acyl-protein thioesterase 1 (Homo sapiens), O75608; recombinant LYPLA1; inhibition, % at 5.9 µM;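 active means inhibition above the mean of all tested compounds plus 3 SD, set per campaign, cut at about 14% in these data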;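 further: inhibitors block serine hydrolase probe labeling of LYPLA1 so polarization falls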
LANA-H2B inh: blockers of LANA interaction with H2A/H2B – biochemical, FP readout, HTS, primary screen. inhibition, % (concentration not given with the values). cell-free LANA-H2A/H2B peptide, fluorescence polarization. Protein LANA1 (Human herpesvirus 8 type P (isolate GK18)), Q9QR71. AID 2629, 2010. 0.6% of 320,000 active; in the data active means inhibition mostly above about 10%, no sharp cut-off; inactive means mostly below about 6.7%
EBNA-1 inhibitor: EBNA-1 DNA-binding inhibitors, primary screen, biochemical, fluorescence polarization; inhibition, % at 14.8 µM; 0.34% of 300,000 active; in the data active means inhibition above about 28%
LYPLA2 conf: LYPLA2 inhibitors, retest, confirmation, counter-screen for PME1 inhibitor project, biochemical, fluorescence polarization, FP-Rh probe ABPP | 72% of 1,100 active | inhibition, % at 5.9 µM | shares compounds with LYPLA2 inh | recombinant LYPLA2;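 active means mean inhibition across replicates above the hit cutoff set in the primary screen, cut at about 26% in these data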;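 further: blocked labeling of the enzyme by serine hydrolase FP-Rh probe lowers polarization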
LYPLA2 ABPP: LYPLA2 inhibitors in proteome, late-stage follow-up, gel-based competitive ABPP, fluorescence, assay provider; shares compounds with LYPLA2 inh; rhLYPLA2 in mouse brain proteome, gel ABPP FP-Rh; inhibition, % at 20 µM; 30% of 150 active;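 active means inhibition of LYPLA2 enzyme probe labeling above about 50%, limit read from the data; inactive means inhibition below that limit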;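 further: loss of FP-Rh probe labeling of the LYPLA2 gel band measured as band density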
Numbers stand for hits; . = inactive; / = no result shown.

SMILES	ZTA DNA inh	LYPLA2 inh	LYPLA1 inh	LANA-H2B inh	EBNA-1 inhibitor	LYPLA2 conf	others
CCCC(=O)Nc1ccc(C(=O)COC(=O)C2CC2C)cc1 (stereo unspecified)	.	29	.	.	/	28
COC(=O)c1ccc(-n2c(C)ccc2-c2ccccc2)cc1	.	.	.	.	.	/
O=[N+]([O-])c1ccc(CN2CCOCCOCCN(Cc3ccc([N+](=O)[O-])cc3)CCOCC2)cc1	.	37	.	.	.	.
Oc1ccc2ccccc2c1N=Nc1ccc(F)cc1	.	29	.	.	.	.
NC(=O)c1ccccc1NC(=O)c1ccoc1	.	.	.	.	.	/
O=C(c1ccc(N2CCN(C(=O)c3cccc(F)c3)CC2)cc1)c1cccc(F)c1	.	43	.	.	.	29
COCCn1c(SCC(=O)Nc2ccccc2F)nc2c([nH]c3ccccc32)c1=O	.	.	.	.	.	/
COc1ccccc1NC(=O)CCn1c(=O)c2cccn2c2ccccc21	.	26.1	.	.	.	.
O=C(CCN1C(=O)S/C(=C\c2ccccc2)C1=O)NC1CCS(=O)(=O)C1 (stereo unspecified)	.	.	.	.	.	/
COc1ccc(-n2c(=O)[nH]c3cc(C(=O)NCCc4ccccc4)ccc3c2=O)cc1OC	.	.	.	.	.	/
Cc1ccc(C(=O)N2CCN(c3ccc(NC(=O)COc4ccccc4C)cc3)CC2)cc1	.	29.3	.	.	.	26.8
O=C(Oc1ccc2c3c(c(=O)oc2c1)CCCC3)c1cccs1	.	.	.	.	.	/
Cc1ccc(NCc2ccc(C)s2)cc1	.	.	.	.	.	/
CCOc1ccc(S(=O)(=O)NCc2ccc3c(c2)OCO3)cc1C(=O)O	.	.	.	.	.	/
Cc1cc(Oc2cc(N)cc([N+](=O)[O-])c2)ccc1Cl	.	42.1	.	.	.	39.3
Cc1ccc(N2C(=O)c3ccc(C(=O)N4CCN(Cc5ccccc5)CC4)cc3C2=O)cc1	.	33	.	.	.	27
CC1CN(C(=O)CCC(=O)N2CCN(c3cccc(C(F)(F)F)c3)CC2)c2ccccc2O1 (stereo unspecified)	.	59	.	.	.	59	LYPLA2 ABPP=.
CCN(C(=O)CN1CCCCC1)c1c(N)n(Cc2ccccc2)c(=O)[nH]c1=O	.	.	.	.	/	/
CCc1ccc(C(=O)COC(=O)c2cc([N+](=O)[O-])ccc2NCCO)cc1	.	27	.	.	.	.
CN(Cc1cccc(Cl)c1Cl)C(=O)CCNC(=O)c1ccco1	/	/	/	.	/	/
COc1cccc(NC(=O)CSc2nc3ccccc3nc2N2CCOCC2)c1	.	.	.	.	.	/
COc1ccccc1CN1CC(C(=O)NCc2ncccc2C)CCC1=O (stereo unspecified)	.	.	.	.	.	/
COc1ccc(OC)c(-c2cc(C(=O)Nc3c(C)nn(Cc4ccccc4C)c3C)no2)c1	.	64	.	.	.	55	LYPLA2 ABPP=50
C=CCn1c(SCC(=O)NCc2ccco2)nc2ccccc2c1=O	.	.	.	.	.	/
CN(Cc1ccccc1)C(=O)COc1cccnc1[N+](=O)[O-]	.	.	.	.	.	/
SMILES	ZTA DNA inh	LYPLA2 inh	LYPLA1 inh	LANA-H2B inh	EBNA-1 inhibitor	LYPLA2 conf	others
CC(=O)N1CCN(C(=O)COC(=O)COc2ccc(C#N)cc2)CC1	.	.	.	.	.	/
O=C(CCc1nnc2ccc(N3CCC4(CC3)OCCO4)nn12)NCc1ccc(F)cc1	.	.	.	.	.	/
C#Cc1cccc(NC(=O)c2ccc3c(c2)C(=O)N(Cc2cccnc2)C3=O)c1	.	.	.	.	.	/
Cc1nccn1CCCNC(=O)CC1C(=O)NCCN1Cc1ccc(F)cc1Cl (stereo unspecified)	.	.	.	.	.	/
COCCCNC(=O)c1ccc(Cn2c(=O)c3ccccc3n(Cc3ccccc3C)c2=O)cc1	.	.	.	.	.	/
Cc1ccc(-c2noc(CCC(=O)N3CCN(c4cccc(C(F)(F)F)c4)CC3)n2)cc1	.	42	.	.	.	38
O=C1N(Cc2cccnc2)C[C@@H]2C[C@@H](c3cccc(Oc4ccccc4)c3)N3CCC[C@@]123	.	27	.	.	.	.
CC(=O)N(C)c1ccc(NS(=O)(=O)c2cccc3nsnc23)cc1	.	.	.	.	.	/
Cc1ccc(-n2[nH]c(C)c(C=Nc3ccc4[nH]c(=O)[nH]c4c3)c2=O)cc1	.	.	.	.	.	/
COCCCn1c(=O)c2sccc2n(Cc2ccc(C)cc2)c1=O	.	.	.	.	.	/
O=C(CN1C(=O)CSc2ncccc21)Nc1cccc(Cl)c1	.	62	.	.	.	67	LYPLA2 ABPP=.
O=C(Nc1ccc(Cl)c(Cl)c1)c1ccc(Cl)c(Cl)c1	.	.	.	.	.	/
C[n+]1cccc(C(=O)[O-])c1	.	.	.	.	.	/
COc1ccc(C2=NOC(COc3ccc4c(C)cc(=O)oc4c3)C2)c(OC)c1 (stereo unspecified)	.	28	.	.	.	.
CCCCC1CCC(c2nc(-c3ccccn3)no2)CC1 (stereo unspecified)	.	29	.	/	.	38
O=C(CSc1n[nH]c(=O)[nH]c1=O)NCC1CCCCC1	.	.	.	.	.	/
O=C(CCNS(=O)(=O)c1cccs1)N1CCN(c2cccc(C(F)(F)F)c2)CC1	.	37	.	.	/	28
CCN(CC)c1ccc(/C=C(\C#N)C(N)=S)cc1	.	.	.	.	.	/
COc1cc(/C=C(/C#N)c2ccc(F)cc2)ccc1Oc1ccc([N+](=O)[O-])cn1	.	47	.	.	.	51	LYPLA2 ABPP=.

Compound activity: PubChem BioAssay, several laboratories
